Bioassay records: PubChem, Center for Chemical Genomics, University of Michigan
Dicer inh: inhibitors of Dicer pre-microRNA processing, primary screen, biochemical, cat-ELCCA, chemiluminescence; cat-ELCCA pre-miR-21 Dicer processing; active compounds read high; AID 1347074, 2019; Endoribonuclease Dicer (Homo sapiens), Q9UPY3; z-score at 25 µM; hit rate 6% among 47,000; in the data active = z-score above about 3, passing the limit was not always enough;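 also: higher signal means more uncleaved substrate so more Dicer inhibition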
Target sequence (Q9UPY3 whole entry, looked up): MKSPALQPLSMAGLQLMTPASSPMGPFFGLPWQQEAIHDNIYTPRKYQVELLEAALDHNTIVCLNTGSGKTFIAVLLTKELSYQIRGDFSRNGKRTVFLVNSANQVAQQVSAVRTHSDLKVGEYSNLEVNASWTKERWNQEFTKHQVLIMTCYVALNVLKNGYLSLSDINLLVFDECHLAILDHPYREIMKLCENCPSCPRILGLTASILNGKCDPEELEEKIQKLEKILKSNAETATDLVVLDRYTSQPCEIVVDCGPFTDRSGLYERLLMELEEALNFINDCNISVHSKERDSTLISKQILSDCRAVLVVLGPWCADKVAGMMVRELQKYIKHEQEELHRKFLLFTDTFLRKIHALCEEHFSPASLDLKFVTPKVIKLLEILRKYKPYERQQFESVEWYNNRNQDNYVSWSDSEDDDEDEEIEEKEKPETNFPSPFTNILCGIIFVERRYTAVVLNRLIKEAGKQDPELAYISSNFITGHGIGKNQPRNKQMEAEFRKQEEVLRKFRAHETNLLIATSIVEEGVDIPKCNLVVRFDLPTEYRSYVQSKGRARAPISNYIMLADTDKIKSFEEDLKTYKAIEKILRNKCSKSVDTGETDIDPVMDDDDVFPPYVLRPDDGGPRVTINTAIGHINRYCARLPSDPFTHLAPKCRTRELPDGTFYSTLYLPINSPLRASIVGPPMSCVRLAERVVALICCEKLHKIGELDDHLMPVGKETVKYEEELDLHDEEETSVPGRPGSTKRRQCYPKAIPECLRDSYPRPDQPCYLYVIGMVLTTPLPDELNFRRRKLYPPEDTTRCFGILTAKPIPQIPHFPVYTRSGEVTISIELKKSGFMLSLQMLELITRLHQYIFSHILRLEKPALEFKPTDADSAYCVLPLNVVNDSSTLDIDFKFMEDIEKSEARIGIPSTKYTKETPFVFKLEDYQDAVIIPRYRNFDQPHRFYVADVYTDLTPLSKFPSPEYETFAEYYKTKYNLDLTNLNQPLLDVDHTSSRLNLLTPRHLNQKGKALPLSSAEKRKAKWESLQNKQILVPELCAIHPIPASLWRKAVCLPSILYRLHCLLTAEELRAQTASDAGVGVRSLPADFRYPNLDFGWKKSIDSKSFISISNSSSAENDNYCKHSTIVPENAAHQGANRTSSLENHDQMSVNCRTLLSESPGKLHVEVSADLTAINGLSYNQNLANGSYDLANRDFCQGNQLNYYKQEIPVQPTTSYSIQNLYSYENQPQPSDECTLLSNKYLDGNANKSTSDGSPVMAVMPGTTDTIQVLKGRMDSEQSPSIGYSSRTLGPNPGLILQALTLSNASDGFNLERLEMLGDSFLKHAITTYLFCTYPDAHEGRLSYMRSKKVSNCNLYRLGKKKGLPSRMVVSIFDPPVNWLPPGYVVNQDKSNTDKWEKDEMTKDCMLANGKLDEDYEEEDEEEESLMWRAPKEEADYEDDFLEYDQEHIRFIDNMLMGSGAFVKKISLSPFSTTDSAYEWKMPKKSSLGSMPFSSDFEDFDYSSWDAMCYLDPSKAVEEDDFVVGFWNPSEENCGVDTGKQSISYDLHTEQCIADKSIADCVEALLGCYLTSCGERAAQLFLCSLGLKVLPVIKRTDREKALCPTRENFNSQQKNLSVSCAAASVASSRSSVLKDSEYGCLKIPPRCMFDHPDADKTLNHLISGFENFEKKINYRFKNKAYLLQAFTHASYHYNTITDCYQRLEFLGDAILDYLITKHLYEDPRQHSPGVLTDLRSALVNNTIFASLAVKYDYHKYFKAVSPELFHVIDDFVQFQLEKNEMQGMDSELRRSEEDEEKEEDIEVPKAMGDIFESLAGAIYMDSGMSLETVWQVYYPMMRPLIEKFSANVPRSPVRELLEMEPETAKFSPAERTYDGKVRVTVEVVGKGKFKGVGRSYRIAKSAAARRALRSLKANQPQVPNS
Of the large screens only hits and unclear results are named; the others gave an inactive call. The sample as a whole holds a higher share of hits than the screen did.

CCCCC(CC)C(=O)Nc1nc2ccc(S(C)(=O)=O)cc2s1 (centres undefined)	Dicer inh 4.8
CN1C/C(=C\c2ccccc2)C(=O)/C(=C/c2ccccc2)C1	none
O=C(Cn1cc(C(=O)C2CCCCC2)c2ccccc21)NC1CCCC1	none
Cc1cc(=O)n2ncnc2n1CC(=O)NNC(=S)Nc1ccc(Cl)cc1Cl	none
CCCc1nccn1S(=O)(=O)c1cc(F)ccc1OC	none
CCCOc1ccc(C2c3c(oc4ccccc4c3=O)C(=O)N2c2ccc(C)cn2)cc1 (centres undefined)	none
CCC(C)OC(=O)C1=C(C)NC2=C(C(=O)CC(c3ccccc3)C2)C1c1ccc(N(C)C)cc1 (centres undefined)	Dicer inh 3.34
CC(C)c1ccc(C2C(C(=O)c3cccs3)=C(O)C(=O)N2CCN(C)C)cc1 (centres undefined)	Dicer inh 4.7
O=C1CS/C(=N/N=C/c2ccn[nH]2)N1	none
c1ccc(-c2nn3c4cc(N5CCOCC5)ccc4nc3c3ccccc23)cc1	Dicer inh 6.1
COc1cccc(C2Nc3ccccc3NC3=C2C(=O)CC(c2ccc(OC)c(OC)c2)C3)c1 (centres undefined)	none
COc1ccccc1C1C(C#N)=C2N=C(N)c3ccccc3N2C2=C1C(=O)CC(C)(C)C2 (centres undefined)	Dicer inh 5
O=C(O)c1cc(-c2cc(C(=O)O)c3ccccc3n2)nc2ccccc12	none
COc1ccc(C2Nc3ccc(Br)cc3C(c3ccccc3)N2CC(=O)O)cc1 (centres undefined)	none
N#C/C(=C\c1cc(Br)cs1)C(=O)Nc1ccc(F)cc1	none
CC1=C(C(=O)OC2CCCC2)C(c2coc3ccc(Cl)cc3c2=O)C2=C(CCCC2=O)N1 (centres undefined)	none
CCOC(=O)C1=C(C)NC2=C(C(=O)CC(c3ccccc3)C2)C1c1cccc(Br)c1 (centres undefined)	Dicer inh 5.36
Oc1ccc(Cl)cc1C1=Nc2ccccc2N=C(c2ccco2)C1	Dicer inh 3.03
Cn1c(SCC(=O)Nc2ccccc2)nnc1SCC(=O)Nc1ccccc1	none
O=c1c2nnn(Cc3ccccc3)c2ncn1Cc1ccc(F)cc1	none
Cc1sc2nc(C)n(/N=C/c3cccs3)c(=O)c2c1C	none
Cc1cc(Cl)ccc1NNC(N)=S	none
COc1ccc(-c2coc3cc(OCc4ccc(Br)cc4)cc(O)c3c2=O)cc1OC	Dicer inh 3.9
CSc1sc(Cl)c(-c2ccc(Cl)cc2)c1C#N	none
CC(=O)c1ccc(N2CCN(S(=O)(=O)c3c(C)noc3C)CC2)cc1	none
N#Cc1c(-c2ccccc2)cc(SCc2ccc(Cl)cc2)n2c1nc1ccccc12	none
Cc1cccc(C(=O)/C=C\Nc2ccc(Cl)cn2)c1	none
Cc1ccc(C2CC(C(F)(F)F)n3nc(C(=O)N4CCN5CCCC5C4)c(Cl)c3N2)cc1 (centres undefined)	none
CCCCc1ccc(C(=O)CCC(=O)O)cc1	none
CCOC(=O)CNC(=O)c1cc(OC)c(OC)c(OC)c1	none
COc1cccc(C2C(C#N)=C3N=C(N)c4ccccc4N3C3=C2C(=O)CC(C)(C)C3)c1OC (centres undefined)	none
Cc1[nH]nc(NCCc2ccccc2)c1[N+](=O)[O-]	none
CCCOc1ccc(Br)cc1C1C(C(=O)OCc2ccccc2)=C(C)Nc2nnnn21 (centres undefined)	none
O=C(NCC1CC1)Nc1sccc1-n1cccc1	none
Cc1ccc(Cc2cn3cc(-c4ccc(Cl)cc4)nc3s2)cc1	none
O=C(O)c1ccc(Nc2ccnc3cc(Cl)ccc23)cc1	none
CCOC(=O)/C(=C\Nc1ccc(F)cc1)[N+](=O)[O-]	none
O=[N+]([O-])c1c(Nc2ccc(Br)cc2)n[nH]c1-c1nnco1	none
C=CCSc1nnc2c(n1)OC(c1ccc(N(C)C)cc1)N(C(C)=O)c1ccccc1-2 (centres undefined)	none
Cc1cc2nnc(C(=O)NN)c(C)n2n1	none
O=C1c2oc3ccccc3c(=O)c2C(c2ccc(O)cc2)N1c1nncs1 (centres undefined)	none
CNC(=O)c1ccccc1Sc1ccc(Cl)cc1C(=O)O	none
COC(=O)c1cc(O)c(C(=O)OC)s1	none
O=C(Nc1cccc(C(F)(F)F)c1)c1c(F)cccc1F	none
O=[N+]([O-])c1c(SCCO)ccc2nsnc12	none
COc1ccc(C2C3CCc4ccccc4C3=NN2CCOC(=O)C2CC2)cc1 (centres undefined)	Dicer inh 4.8
O=C(c1ccc([N+](=O)[O-])cc1)c1ccc2c(c1)CCC2	Dicer inh 3.56
C/C(=N\Nc1c(Cl)cccc1Cl)c1sc(CCn2cccc(C(F)(F)F)c2=O)nc1C	none
Cc1nc(Nc2nc3ccccc3o2)nc(-c2ccc(Cl)cc2)c1C#N	none
COc1cccc(C2Sc3ccccc3NC3=C2C(=O)c2ccccc23)c1OC (centres undefined)	Dicer inh 3.6
COc1ccc(N2C(=O)CCC2=O)cc1	none
CCOC(=O)N1CCN(S(=O)(=O)c2ccc(-c3cc(C(F)(F)F)on3)s2)CC1	none
CCCCCSc1nncc(=O)[nH]1	Dicer inh 4.17
COc1ccc(/C=C/c2sc3ccccc3[n+]2CCCS(=O)(=O)[O-])c(OC)c1	none
CCOC(=O)C1CCN(c2cc(C(F)(F)F)nc3ccc(Br)cc23)CC1	none
Cc1cc(C(=O)C(F)(F)F)c(C)n1-c1cc(C(F)(F)F)cc(C(F)(F)F)c1	none
Cc1cc(NC(=O)CCSc2nc(-c3ccco3)cc(C(F)(F)F)n2)n(-c2ccccc2)n1	none
O=c1[nH]nc(Sc2ncc([N+](=O)[O-])s2)n1Cc1ccccc1	none
Cc1ccc(S(=O)(=O)NNC(=S)Nc2cc(C(F)(F)F)cc(C(F)(F)F)c2)cc1	Dicer inh 3.7
COc1ccc(-c2cc(C(F)(F)F)n3nc(N)nc3n2)cc1OC	Dicer inh 5.5
O=C(Nc1ccccc1SCc1noc(-c2cccs2)n1)c1cccc(C(F)(F)F)c1	none
CCOC(=O)C1=C(C)Nc2ncnn2C1c1ccc(OC)c(OC)c1 (centres undefined)	none
CC(C)(C)c1ccc(Oc2cc3c(cc2[N+](=O)[O-])C(=O)NC3=O)cc1	none
O=c1cc(CSc2ccc(Cl)cc2)nc2nc[nH]n12	Dicer inh 4.4
O=C1CC(c2ccccc2)C(=O)N1c1cc(Cl)cc(Cl)c1 (centres undefined)	Dicer inh 5.3
COc1ccc(C2CC(=O)C3=C(C2)Nc2ccccc2NC3c2ccc(OC(C)=O)c(OC)c2)cc1 (centres undefined)	none
COC(=O)CN1C(=O)Nc2ccc(Br)cc2C1c1ccccc1 (centres undefined)	none
COc1cc(OC)c(C(F)(F)F)cc1NC(=O)c1c(OC)cccc1OC	none
N/C(=N\O)c1cc(C(F)(F)F)cc(C(F)(F)F)c1	none
COc1ccc(OCc2c(C#N)c3ccccc3n2C)cc1	none
Nc1ccc(N2CCN(c3ccc(C(F)(F)F)cn3)CC2)nc1	none
O=C1OC2(O)C3C4C=CC(C4)C3C(=O)N2c2ccccc21 (centres undefined)	Dicer inh 4.9
CCCn1c(NCc2cccc(Br)c2)nc2ccccc21	none
COc1cc(C2/C(=C(\O)c3ccccc3)C(=O)C(=O)N2c2cccc(Cl)c2)ccc1O (centres undefined)	none
Cc1cc(C)c(S(=O)(=O)Nc2cccc3cccnc23)c(C)c1	Dicer inh 4.47
CC(C)CCNC(=O)Cn1cnc2c1c(=O)n(C)c(=O)n2C	none
O=C(Cn1c(NCCO)nc2ccccc21)c1ccco1	none
C=CCOc1ccc(C2/C(=C(\O)c3ccc(OC)cc3)C(=O)C(=O)N2c2nnc(C)s2)cc1 (centres undefined)	none
CSc1nnc(-c2ccc(Br)s2)n1C	none
CCCCOC(=O)C1=C(C)NC2=C(C(=O)CC(C)(C)C2)C1c1cccc(Cl)c1 (centres undefined)	none
O=C(Nc1ccccc1-c1nnc(-c2ccc(Cl)cc2)o1)c1ccc(Cl)cc1	none
CC(C)(C)C(=O)NC(=S)Nc1ccc(C(F)(F)F)cc1	none
Cc1oc2cc(O)cc(O)c2c(=O)c1-c1ccccc1	none
CCc1ccc(NC(=S)NNS(=O)(=O)c2ccc(C)cc2)cc1	none
CCOC(=O)c1sc(SC(C)CC)c2c1CC(C)(C)CC2=O (centres undefined)	none
Cc1ccc(-c2cc3ncc(C(=O)c4cc(F)ccc4O)cn3n2)cc1	none
